Sampled rows, rich in hits. Any-hit rate of the full collection: about 2.8%.
POLB inh: DNA polymerase beta (human) inhibition; P06746; hit rate 1.3% among 340,000; Pol beta primer extension/strand displacement, fluorescence kinetic; AID 485314; Potency, µM (highest dose often 114 µM), inactives show top-dose activity change, negative = inhibition, hits mostly inhibitors; also: potency is read from the fitted curve at half-maximal effect; % is scaled to controls: 0 for no effect and ±100 for the full control effect
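Kinetic readout of DNA synthesis with strand displacement by Pol beta. Compound and 10 nM enzyme sit 15 min at room temperature; 50 nM substrate starts the reaction, read immediately and at 10 min.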
PI5P4K alpha inh: blocks human PI5P4K alpha kinase activity; PI5P4Kalpha enzyme, ADP-Glo luminescence, 60 min; active compounds read low; AID 652105; hit rate 1.2% among 330,000; max response, %; P48426; active = max response of -50% or lower; inconclusive = between -30% and -50%; inactive = -30% or higher; also: value at the top dose of about 77 µM; % is scaled to controls: 0 for no effect and ±100 for the full control effect
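Enzyme plus substrate dispensed, test compounds pinned in, then ATP (5 microM final) added. After 60 min at RT, ADP-Glo reagent 1 for 45 min and reagent 2 for 30 min preceded luminescence imaging.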
WRN helicase inh: blocks human WRN helicase; Q14191; WRN helicase unwinding, fluorescent forked duplex, kinetic; Potency, µM (highest dose often 114 µM), for the others: at the highest dose activity change, negative = inhibition, usual class: inhibitors; hit rate 0.46% among 360,000; also: potency is read from the fitted curve at half-maximal effect; % is scaled to controls: 0 for no effect and ±100 for the full control effect; nearly all actives have a fitted effect of over 55% in size
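Fluorescence dequenching readout, ex 525 nm/em 598 nm, kinetic mode: forked duplex DNA (100 nM final) with adjacent fluorophore and quencher unwound by WRN (20 nM final) with 2 mM ATP. Compound preincubation 15 min, room temperature.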
POLH inh: DNA polymerase eta (human) inhibition; Q9Y253; recombinant Pol eta, fluorescent DNA replication assay; Potency, µM (series often up to 114 µM), inactives show at the highest dose activity change, negative = inhibition, hits mostly inhibitors; hit rate 1.2% among 390,000; AID 588591; also: potency is read from the fitted curve at half-maximal effect; % is scaled to controls: 0 for no effect and ±100 for the full control effect
Target sequence (Q9Y253 whole entry, looked up): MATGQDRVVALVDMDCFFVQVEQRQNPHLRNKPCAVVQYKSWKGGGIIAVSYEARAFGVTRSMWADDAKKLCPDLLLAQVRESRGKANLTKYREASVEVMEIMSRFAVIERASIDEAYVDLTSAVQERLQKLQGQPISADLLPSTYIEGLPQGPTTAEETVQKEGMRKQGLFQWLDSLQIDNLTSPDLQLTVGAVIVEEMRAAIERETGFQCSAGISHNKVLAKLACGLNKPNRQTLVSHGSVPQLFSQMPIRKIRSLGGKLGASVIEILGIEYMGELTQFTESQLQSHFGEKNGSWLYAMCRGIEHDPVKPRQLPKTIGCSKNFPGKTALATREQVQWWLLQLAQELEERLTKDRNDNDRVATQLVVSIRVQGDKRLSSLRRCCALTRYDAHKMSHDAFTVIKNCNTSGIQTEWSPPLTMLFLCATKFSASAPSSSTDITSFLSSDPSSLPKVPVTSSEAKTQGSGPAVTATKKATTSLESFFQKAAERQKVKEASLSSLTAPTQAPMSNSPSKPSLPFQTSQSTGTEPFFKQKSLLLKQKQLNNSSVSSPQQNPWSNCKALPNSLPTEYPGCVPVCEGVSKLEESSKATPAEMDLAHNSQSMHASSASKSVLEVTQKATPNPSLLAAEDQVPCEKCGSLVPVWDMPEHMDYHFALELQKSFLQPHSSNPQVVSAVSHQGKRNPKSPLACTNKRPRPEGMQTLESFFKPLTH
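Fluorescent replication assay: 50 nM final substrate added after a 15 min room-temperature compound preincubation with 10 nM enzyme. Signal taken at 0 min and again at 10 min.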
POLI inh: DNA polymerase iota (human) inhibition. Q9UNA4. Pol iota fluorescent replication assay, 10 min. Potency, µM (highest dose often 115 µM), inactives show at the top dose activity, negative = inhibition, most hits filed as inhibitors. hit rate 1% among 390,000. AID 588590; also: potency is read from the fitted curve at half-maximal effect
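Pol iota at 10 nM preincubated 15 min with compounds at room temperature; reaction started with fluorescent substrate, 50 nM final. Fluorescence read kinetically at 0 and 10 min; buffer-only wells as negative control.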
POLK inh: DNA polymerase kappa (human) inhibition; Q9UBT6; purified Pol kappa, fluorescent DNA synthesis assay, 10 min; Potency, µM (titrated, usually from 107 µM), inactives show top-dose activity, negative = inhibition, most hits filed as inhibitors; hit rate 0.53% among 400,000; AID 588579; also: potency is read from the fitted curve at half-maximal effect; % is scaled to controls: 0 for no effect and ±100 for the full control effect
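Kinetic fluorescence readout at 0 and 10 min followed reaction start with substrate at 50 nM final. Beforehand, enzyme (10 nM Pol kappa) stood 15 min with compound at room temperature; buffer-only wells were negative controls.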
Active calls of the source: *; ? = inconclusive; nt = not tested or not shown; ! = not active in a repeat; [ ] = another dose, or the depositor's remark. Unless noted, calls follow the shape of the dose curve; as a rule, active = well fitted curve in the direction sought with a large enough effect; inconclusive = small, poorly fitted or top-dose-only effect, or another doubt; inactive = no such curve, though single readings can be large; an effect the other way counts as inactive or inconclusive.

SMILES | POLB inh | PI5P4K alpha inh | WRN helicase inh | POLH inh | POLI inh | POLK inh
CCC(C)c1ccc(N2C(=O)NC(=O)/C(=C/c3cccn3CCOc3ccc(C)cc3)C2=O)cc1 (centres undefined) | 11% | -58* | -2%[11.6 µM] | 7% | 35µM* | -74%
O=C(N/N=C/C1C(=O)NC(=S)N(c2ccccc2)C1=O)c1cc(Br)c(O)c(Br)c1 (centres undefined) | ? | -96* | 79µM* | ? | ? | ?
O=c1[nH]sc2cc(F)ccc12 | ? | -82* | 32µM* | -4% | 93% | 6%
COP(=O)(OC)/C(C=O)=N/Nc1ccc([N+](=O)[O-])cc1 | 22µM* | -1 | -5% | -1% | 36% | 0%
CCOc1ccc(N2C(=O)/C(=C/c3ccco3)C(=O)NC2=S)cc1 | 13µM* | -82* | 11µM* | -101% | -96% | 1.6µM*
Cc1[nH]n(-c2ccccc2)c(=O)c1C(c1ccc([N+](=O)[O-])cc1)c1c(C)[nH]n(-c2ccccc2)c1=O | 7% | -14 | -16%[11.6 µM] | -6% | 0.71µM* | -3%
COC(=O)Cn1cc(/C=C2\C(=O)NC(=O)N(c3ccccc3)C2=O)c2ccccc21 | 5% | -9 | -5%[57.1 µM] | -3% | ? | -3%
COC(=O)COc1ccc(/C=C2\C(=O)NC(=S)N(c3ccc(C)cc3)C2=O)cc1OC | -3% | -54* | 0% | -11% | ? | 8%[60.1 µM]
O=C1NC(=O)C(=Cc2ccc(-c3ccccc3[N+](=O)[O-])o2)C(=O)N1 | 4% | 0 | ? | -12% | ? | -15%
CC(=O)[C@H]1CC[C@H]2C3CC[C@H]4C[C@](C)(O)CC[C@]4(C)C3CC[C@]12C (some centres undefined) | nt | nt | nt | nt | nt | 1%[60.1 µM]
CCc1nnc(NC(=O)CSc2ccc(-c3ccco3)nn2)s1 | 14µM* | -9 | -1% | -20% | 14% | 1%
N#Cc1ncc(Br)cn1 | nt | nt | nt | nt | 31% | 7%
Cc1c2ccncc2c(C)c2c1[nH]c1ccccc12 | 4µM* | -6 | -13% | ? | 14µM*! | ?
COC(=O)C(O)C(O)(CCC(C)C)C(=O)OC1C(OC)=CC23CCCN2CCc2cc4c(cc2C13)OCO4 (centres undefined) | nt | nt | nt | nt | nt | -4%[60.1 µM]
O=C(O)CCC(CP(=O)(O)O)C(=O)O (centres undefined) | nt | nt | nt | nt | nt | 11%[60.1 µM]
Oc1cc[c]([Hg][Cl])cc1 | nt | nt | nt | nt | nt | 0%[19.4 µM]
Cc1ccc(NC(=O)C2CCCN(c3ncnc4onc(C)c34)C2)c(Cl)c1 (centres undefined) | -15% | nt | nt | -16% | 31% | 4%
c1ccc(N2CCN(c3ccccc3)CC2)cc1 | nt | nt | nt | nt | 3% | -4%
ClC1=C(Cl)C(Cl)=C(Cl)C1=C/C=C/c1ccccc1 | ? | -18 | -6%[57.1 µM] | ? | 45µM* | ?
O=C1NC(=O)C(=C/C=C/c2coc3ccc(Br)cc3c2=O)C(=O)N1 | 1.6µM* | nt | nt | nt | nt | nt
CCC(=NCCO)c1c(O)n(C2CCCCC2)c(=O)[nH]c1=O | -1% | -4 | 4% | -9% | 0% | 2%
CCOc1ccccc1NC(=O)NCc1ccc2c(c1)CCN2C(=O)c1ccccc1 | 2% | nt | nt | -11% | ? | -21%[60.1 µM]
O=C(O)CCn1cc(C=C2C(=O)NC(=O)NC2=O)c(-c2ccc(Br)cc2)n1 | 22% | ? | ? | 11% | ? | -16%
COC(=O)c1cc(Oc2ccc(Cl)cc2Cl)ccc1[N+](=O)[O-] | nt | nt | nt | nt | nt | 0%[60.1 µM]
CCCCCC[C@H]1C(=O)O[C@H](C)[C@H](NC(=O)c2cccc(NC=O)c2O)C(=O)O[C@@H](C)[C@H]1OC(=O)CC(C)C | nt | nt | nt | nt | nt | -2%[12 µM]
SMILES | POLB inh | PI5P4K alpha inh | WRN helicase inh | POLH inh | POLI inh | POLK inh
C[C@H](N)[C@H](O)c1ccc(O)c(O)c1 | nt | nt | nt | nt | nt | 0.75µM*
Cn1cccc1/C=C1/C(=O)NC(=O)N(Cc2ccc(F)cc2)C1=O | 1% | -65* | ? | 79µM* | 40µM* | 71µM*
O=c1[nH]c(=S)[nH]c(O)c1N=Nc1ccc(S(=O)(=O)N2CCOCC2)cc1 | ? | -55* | -1%[11.6 µM] | 50µM* | ? | 3%
CC(C)(C)CC(C)(C)c1ccc(O)cc1 | nt | nt | nt | nt | nt | -3%[19.4 µM]
CCn1c(=S)sc2c(=O)[nH]c(SCC(=O)Nc3cc(OC)ccc3OC)nc21 | 0% | -21 | -4%[11.6 µM] | 50µM* | ? | -17%
CC(=O)O[C@@H]1[C@@H](O)C2OC3C=C(C)C(=O)[C@@H](O)[C@]3(CO)C1(C)C21CO1 (some centres undefined) | nt | nt | nt | nt | nt | 10%[60.1 µM]
O=c1[nH]c(=O)n(Cc2ccco2)c(O)c1C=NCc1ccco1 | ? | nt | -5%[11.6 µM] | 89µM* | 40µM* | -28%
O=C(Oc1ccccc1)N1CCC[C@@]2(CCN(Cc3ccccc3)C2)C1 | nt | nt | nt | nt | nt | 1%[60.1 µM]
COc1ccc(OC)c(NC(=O)Cn2cc(C(=O)c3ccccc3)c3ccccc32)c1 | 1% | nt | nt | -21% | 4% | -26%
COC(=O)C1=C(C(=O)OC)C2OC1c1cc3ccccc3cc12 | nt | -15 | 40µM* | -16% | 10% | -18%
CCC1(O)C(=O)OCc2c1cc1n(c2=O)Cc2cc3c(N)cccc3nc2-1 (centres undefined) | nt | -10 | 2% | -6% | 36% | -5%
Cc1cc(C=C2C(=O)NC(=O)NC2=O)c(C)n1-c1ccc2c(c1)OCO2 | -10% | ? | -9% | 32µM* | 18µM* | -15%
CCCCCCCC/C=C\CCCCCCCC(=O)OC[C@@H](COP(O)(O)=S)OC | nt | nt | nt | nt | nt | 17µM*
Cc1ccc(-n2c(O)c(C=NCc3ccco3)c(=O)[nH]c2=S)cc1C | ? | -25 | ? | ? | 20µM* | 40µM*
C[C@@H](C1CC[C@@]2(O)C3=CC(=O)[C@@H]4C[C@@H](O)[C@@H](O)C[C@]4(C)[C@H]3CC[C@]12C)[C@H](O)CCC(C)(C)O (some centres undefined) | nt | nt | nt | nt | 27% | 19%
Cc1cccc(N2C(=O)NC(=O)/C(=C/c3cc4c(cc3[N+](=O)[O-])OCO4)C2=O)c1 | 0% | ? | 50µM* | -9% | ? | 89µM*
O=C1NC(=O)N(c2ccccc2)C(=O)/C1=C\c1ccc([N+](=O)[O-])o1 | 7.9µM* | nt | nt | nt | nt | nt
COCCNC(=O)c1c(N)n(Cc2ccco2)c2nc3ccccc3nc12 | 11% | nt | -19% | -17% | 6% | -17%
Cc1cc(/C=C2/C(=O)NC(=O)N(C)C2=O)c(C)n1-c1ccccc1 | -2% | 7 | 1%[57.1 µM] | -9% | -20% | 10%

Bioassay records from PubChem BioAssay.
